Laboratory results as given in PubChem BioAssay (NCI).
Values joined by “and” are separate entries in the source; they are usually repeats but may differ in a detail not shown here. Equal entries are not always repeated. About 83,000 compounds went through this panel and 20% of them were active in at least one assay; those are over-represented in the sample as a whole.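 Plates (96-well) were seeded with cells, treated with compound at one concentration, and incubated for 48 hours before percent growth was determined.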 Active and inactive are the calls of the source. Rule for the calls: active = growth percent below 10; inactive = the rest.

Assays:
Test in all cases: NCI-60 one-dose screen, 48 h (100 = growth as untreated, 0 = no growth, -100 = all killed)
Settings in all cases: 10 µM unless noted
NCI-H23 lung = system: NCI-H23 lung
NCI-H226 lung = system: NCI-H226 lung
NCI-H322M lung = system: NCI-H322M lung
HOP-62 NSCLC = system: HOP-62 NSCLC
NCI-H460 lung = system: NCI-H460 lung
HOP-92 NSCLC = system: HOP-92 NSCLC
NCI-H522 lung = system: NCI-H522 lung
A549/ATCC NSCLC = system: A549/ATCC NSCLC
786-0 renal = system: 786-0 renal
COLO 205 colon = system: COLO 205 colon

With COc1ccccc1/C=N\N=C(N/N=C/c1ccccc1OC)N/N=C/c1ccccc1OC the growth (NCI-H23 lung) was 58% (inactive) and 27.5% (inactive), the growth (NCI-H226 lung) was 85.7% (inactive) and 46.5% (inactive) and the growth (NCI-H322M lung) was 56.5% (inactive) and 15.1% (inactive). The growth (HOP-62 NSCLC) was 74.8% (inactive) and 26.9% (inactive), the growth (NCI-H460 lung) was 46.3% (inactive) and 12.8% (inactive) and the growth (HOP-92 NSCLC) was 68.2% (inactive) and 15.3% (inactive). For the same compound, the growth (NCI-H522 lung) was 38.6% (inactive) and 17.3% (inactive), the growth (A549/ATCC NSCLC) was 61.1% (inactive) and 27.1% (inactive) and the growth (786-0 renal) was 74.4% (inactive) and 35.8% (inactive). For the same compound, the growth (COLO 205 colon) was 75.6% (inactive) and 34.6% (inactive).
For NS(=O)(=O)c1cc2c(cc1Cl)NC(C(Cl)Cl)NS2(=O)=O (stereo not given), the growth (NCI-H23 lung) was 120% (inactive) and 106% (inactive), the growth (NCI-H226 lung) was 108% (inactive) and 99.3% (inactive) and the growth (NCI-H322M lung) was 98.8% (inactive) and 101% (inactive). The growth (HOP-62 NSCLC) was 104% (inactive) and 122% (inactive), the growth (NCI-H460 lung) was 110% (inactive) and 114% (inactive) and the growth (HOP-92 NSCLC) was 96.3% (inactive). The growth (NCI-H522 lung) was 96.7% (inactive) and 104% (inactive), the growth (A549/ATCC NSCLC) was 80.9% (inactive) and 106% (inactive) and the growth (786-0 renal) was 87.6% (inactive) and 104% (inactive). For the same compound, the growth (COLO 205 colon) was 109% (inactive) and 113% (inactive).
For COc1ccc(-c2cn[nH]c2-c2cc(OC)c(OC)c(OC)c2)cc1N, the growth (NCI-H23 lung) was 22.5% (inactive) and 28.3% (inactive), the growth (NCI-H226 lung) was 69.4% (inactive) and 50.2% (inactive) and the growth (NCI-H322M lung) was 45.3% (inactive) and 36.2% (inactive). The growth (HOP-62 NSCLC) was 52.2% (inactive) and 35.6% (inactive), the growth (NCI-H460 lung) was 4.87% (active) and 8.68% (active) and the growth (HOP-92 NSCLC) was 53.9% (inactive) and 22.5% (inactive). The growth (NCI-H522 lung) was 0.102% (active) and 3.18% (active), the growth (A549/ATCC NSCLC) was 12.4% (inactive) and 23% (inactive) and the growth (786-0 renal) was 18.1% (inactive) and 25.6% (inactive). The growth (COLO 205 colon) was -55.7% (active) and -53.2% (active).
COc1ccc(S(=O)(=O)N2CCOCC2)cc1NC(=O)c1[nH]c(C)c2c1CCCCC2=O was tested, and the growth (NCI-H23 lung) was 104% (inactive) and 59% (inactive), the growth (NCI-H226 lung) was 104% (inactive) and 62% (inactive) and the growth (NCI-H322M lung) was 105% (inactive) and 64.6% (inactive). For the same compound, the growth (HOP-62 NSCLC) was 109% (inactive) and 33.8% (inactive), the growth (NCI-H460 lung) was 103% (inactive) and 75.9% (inactive) and the growth (HOP-92 NSCLC) was 111% (inactive) and 27% (inactive). The growth (NCI-H522 lung) was 100% (inactive) and 40.9% (inactive), the growth (A549/ATCC NSCLC) was 97.2% (inactive) and 61.7% (inactive) and the growth (786-0 renal) was 107% (inactive) and 93.4% (inactive). For the same compound, the growth (COLO 205 colon) was 113% (inactive) and 34.8% (inactive).
With COc1cc(NS(C)(=O)=O)ccc1Nc1c2ccccc2nc2c(C)cccc12 the growth (NCI-H23 lung) was -8.23% (active) and 1.07% (active), the growth (NCI-H226 lung) was -57.6% (active) and -44.9% (active) and the growth (NCI-H322M lung) was 22.8% (inactive) and 28.6% (inactive). For the same compound, the growth (HOP-62 NSCLC) was -17.9% (active) and -32.5% (active), the growth (NCI-H460 lung) was -36.3% (active) and -9.34% (active) and the growth (HOP-92 NSCLC) was -17.9% (active). For the same compound, the growth (NCI-H522 lung) was -14.2% (active), the growth (A549/ATCC NSCLC) was -62.9% (active) and the growth (786-0 renal) was -41.9% (active) and -40.4% (active). For the same compound, the growth (COLO 205 colon) was 7.98% (active) and 0.541% (active).
CCOC(=O)Nc1nc2ccccc2[nH]1 was tested, and the growth (NCI-H23 lung) was 102% (inactive) and 56.7% (inactive), the growth (NCI-H226 lung) was 104% (inactive) and 71.9% (inactive) and the growth (NCI-H322M lung) was 107% (inactive) and 72.2% (inactive). For the same compound, the growth (HOP-62 NSCLC) was 106% (inactive) and 53.4% (inactive), the growth (NCI-H460 lung) was 106% (inactive) and 22.4% (inactive) and the growth (HOP-92 NSCLC) was 104% (inactive) and 62.5% (inactive). The growth (NCI-H522 lung) was 95.6% (inactive) and 46.8% (inactive), the growth (A549/ATCC NSCLC) was 102% (inactive) and 55.4% (inactive) and the growth (786-0 renal) was 98.5% (inactive) and 39% (inactive). For the same compound, the growth (COLO 205 colon) was 119% (inactive) and 37.7% (inactive).
For COc1cc2nc(N3CCN(C(=O)C4COc5ccccc5O4)CC3)nc(N)c2cc1OC (stereo not given), the growth (NCI-H23 lung) was 90.1% (inactive) and 99% (inactive) and 101% (inactive), the growth (NCI-H226 lung) was 96.2% (inactive) and 96.7% (inactive) and 99.9% (inactive) and the growth (NCI-H322M lung) was 123% (inactive) and 75.6% (inactive) and 99.4% (inactive). For the same compound, the growth (HOP-62 NSCLC) was 102% (inactive) and 96.4% (inactive) and 110% (inactive), the growth (NCI-H460 lung) was 101% (inactive) and 98.5% (inactive) and 117% (inactive) and the growth (HOP-92 NSCLC) was 148% (inactive) and 106% (inactive) and 124% (inactive). The growth (NCI-H522 lung) was 82.6% (inactive) and 84.1% (inactive), the growth (A549/ATCC NSCLC) was 102% (inactive) and 88.9% (inactive) and the growth (786-0 renal) was 112% (inactive) and 93.5% (inactive) and 99% (inactive). For the same compound, the growth (COLO 205 colon) was 93.6% (inactive) and 104% (inactive).
In the case of O=S1(=O)CC(Br)C(Br)C1 (stereo not given), the growth (NCI-H23 lung) is reported as 61.3% (inactive) and 97.8% (inactive), the growth (NCI-H226 lung) is reported as 40.7% (inactive) and 113% (inactive) and the growth (NCI-H322M lung) is reported as 104% (inactive) and 108% (inactive). For the same compound, the growth (HOP-62 NSCLC) was 104% (inactive) and 116% (inactive), the growth (NCI-H460 lung) was 107% (inactive) and 97.5% (inactive) and the growth (HOP-92 NSCLC) was 5.91% (active) and 37.5% (inactive). For the same compound, the growth (NCI-H522 lung) was -48.2% (active), the growth (A549/ATCC NSCLC) was 95.4% (inactive) and 95% (inactive) and the growth (786-0 renal) was 101% (inactive) and 82.1% (inactive). The growth (COLO 205 colon) was 41.1% (inactive) and 58.3% (inactive).
For CC(=O)NC(Cc1ccccc1)C(=O)Oc1ccc2ccccc2c1 (stereo not given), the growth (NCI-H23 lung) was 95.9% (inactive) and 86.5% (inactive), the growth (NCI-H226 lung) was 101% (inactive) and 106% (inactive) and the growth (NCI-H322M lung) was 124% (inactive) and 108% (inactive). The growth (HOP-62 NSCLC) was 96.9% (inactive) and 94.7% (inactive), the growth (NCI-H460 lung) was 106% (inactive) and 107% (inactive) and the growth (HOP-92 NSCLC) was 78% (inactive) and 84.9% (inactive). The growth (NCI-H522 lung) was 98.2% (inactive), the growth (A549/ATCC NSCLC) was 94.7% (inactive) and 102% (inactive) and the growth (786-0 renal) was 110% (inactive). The growth (COLO 205 colon) was 93.3% (inactive) and 105% (inactive).
For CC(=O)Oc1cc(C(=O)O)cc(OC(C)=O)c1OC(C)=O, the growth (NCI-H23 lung) was 103% (inactive) and 97.3% (inactive), the growth (NCI-H226 lung) was 96.4% (inactive) and 89.6% (inactive) and the growth (NCI-H322M lung) was 116% (inactive) and 102% (inactive). The growth (HOP-62 NSCLC) was 88.8% (inactive) and 99% (inactive), the growth (NCI-H460 lung) was 113% (inactive) and 108% (inactive) and the growth (HOP-92 NSCLC) was 99.1% (inactive) and 107% (inactive). The growth (NCI-H522 lung) was 100% (inactive) and 93.4% (inactive), the growth (A549/ATCC NSCLC) was 103% (inactive) and 90.1% (inactive) and the growth (786-0 renal) was 111% (inactive) and 102% (inactive). For the same compound, the growth (COLO 205 colon) was 125% (inactive) and 122% (inactive).
Oc1nc(NCCc2ccccc2)sc1/C=C1\C=Nc2ncccc21 was tested, and the growth (NCI-H23 lung) was 2.96% (active) and 9.1% (active), the growth (NCI-H226 lung) was 22.4% (inactive) and 3.3% (active) and the growth (NCI-H322M lung) was 19.6% (inactive) and 5.21% (active). For the same compound, the growth (HOP-62 NSCLC) was -2.98% (active) and 19.9% (inactive), the growth (NCI-H460 lung) was 15.1% (inactive) and 14.1% (inactive) and the growth (HOP-92 NSCLC) was 11.8% (inactive) and -9.73% (active). The growth (NCI-H522 lung) was 4.33% (active) and 26.6% (inactive), the growth (A549/ATCC NSCLC) was 8.14% (active) and 19.1% (inactive) and the growth (786-0 renal) was 19.7% (inactive) and 9.01% (active). For the same compound, the growth (COLO 205 colon) was -6.84% (active) and 4.78% (active).
For O=C1c2ccccc2C(=O)N1/N=C/c1ccc2c(c1)OCO2, the growth (NCI-H23 lung) was 120% (inactive), the growth (NCI-H226 lung) was 101% (inactive) and the growth (NCI-H322M lung) was 95.1% (inactive). For the same compound, the growth (HOP-62 NSCLC) was 104% (inactive), the growth (NCI-H460 lung) was 112% (inactive) and the growth (HOP-92 NSCLC) was 74.4% (inactive). The growth (NCI-H522 lung) was 64.5% (inactive), the growth (A549/ATCC NSCLC) was 87.7% (inactive) and the growth (786-0 renal) was 104% (inactive). The growth (COLO 205 colon) was 99.5% (inactive).
COc1cc2c(Nc3ccc(Cl)c(Cl)c3F)ncnc2cc1OCC1C[C@@H]2CN(C)C[C@@H]2C1 (stereo not given in full) was tested, and the growth (NCI-H23 lung) was -82.2% (active) and 40% (inactive), the growth (NCI-H226 lung) was -65.1% (active) and 46% (inactive) and the growth (NCI-H322M lung) was -96.4% (active) and 21.5% (inactive). For the same compound, the growth (HOP-62 NSCLC) was -87.2% (active) and 16.6% (inactive), the growth (NCI-H460 lung) was -79.4% (active) and 21.6% (inactive) and the growth (HOP-92 NSCLC) was -84.5% (active) and 16.3% (inactive). For the same compound, the growth (NCI-H522 lung) was -80.7% (active) and -36.8% (active), the growth (A549/ATCC NSCLC) was -92.8% (active) and 15.8% (inactive) and the growth (786-0 renal) was -91.9% (active) and -22.5% (active). The growth (COLO 205 colon) was -84.6% (active) and -25.1% (active).
For CCOC(=O)C(C(=O)OCC)C(c1ccccc1)N1CCN(c2ccccc2)CC1 (stereo not given), the growth (NCI-H23 lung) was 107% (inactive) and 114% (inactive), the growth (NCI-H226 lung) was 112% (inactive) and 96.9% (inactive) and the growth (NCI-H322M lung) was 93.3% (inactive) and 107% (inactive). For the same compound, the growth (HOP-62 NSCLC) was 116% (inactive) and 105% (inactive), the growth (NCI-H460 lung) was 116% (inactive) and 109% (inactive) and the growth (HOP-92 NSCLC) was 98.1% (inactive) and 86.6% (inactive). For the same compound, the growth (NCI-H522 lung) was 89.7% (inactive) and 88% (inactive), the growth (A549/ATCC NSCLC) was 99.3% (inactive) and 83.2% (inactive) and the growth (786-0 renal) was 104% (inactive) and 102% (inactive). The growth (COLO 205 colon) was 114% (inactive) and 124% (inactive).
